# Test results: ChEMBL document CHEMBL3988442, “University of Dundee, Small-Polar-MMV Screening Library” (2021)
# About 13,000 (27%) of roughly 48,000 compounds showed an effect of 50% or more. The list shows a part of the results.
# Tested on: Wolbachia pipientis
# Assay: Anti-Wolbachia Cell-Based Screen
# Assay type: functional
# Design: scale not given: in the data most compounds retested in dose-response had high values
# Settings: 5 µM
row,SMILES,Percent Effect
1,O=C(C1CCC1)N1CC[C@@H]2CN(Cc3cccnc3)S(=O)(=O)[C@@H]2CC1,102.5%
2,Cl.O=C(O)CC1CN(Cc2ccccc2)CCO1 (stereo not drawn),-7.682%
3,CNC(=O)Cc1nc(CNc2ccc(SC)c(F)c2)cs1,0.08952%
4,CC(C)CC1SCC(=O)Nc2c1cnn2-c1ccc(F)cc1 (stereo not drawn),52.58%
5,Cn1cc(C(=O)N(Cc2ccco2)Cc2cccs2)ccc1=O,-5.076%
6,CCCS(=O)(=O)N1CCOC2(CCCN(c3ccc(C)nn3)C2)C1 (stereo not drawn),6.152%
7,CCOc1ccc(CNC(=O)N(C)Cc2ncnn2C)cc1C,11.45%
8,COc1nc2ccn(CCc3cc(O)nc(C)n3)c(=O)c2cc1C#N,-7.353%
9,Cc1cc(C2CCC2)nc(N2CC(n3cccn3)C2)n1,18.14%
10,COC1COC2(CCN(C(=O)c3cscn3)CC2)C1 (stereo not drawn),-7.766%
11,O=S(=O)(NCC1COCCO1)c1ccc(C2CCCCC2)cc1 (stereo not drawn),-20.85%
12,O=C(NCCSC1CCCC1)c1ccc(F)cc1F,11.89%
13,Cl.O=S(=O)(c1ccc(Cl)cc1)N1CCc2nc(C3CCNCC3)ncc2C1,112%
14,CC(C)COC1CC2(CCN(C(=O)Cc3ccccn3)CC2)C1.O=C(O)C(F)(F)F,-2.519%
15,COCCN1CC2(CCCN(C(=O)NCCc3cccs3)C2)CCC1=O (stereo not drawn),2.041%
16,CN(C)Cc1cnc(C2CCN(C(=O)c3ccccc3F)C2)[nH]1.Cl (stereo not drawn),151.5%
17,Cc1cnn(C2CCCN(C(=O)CCc3cnn(C)c3)C2)c1 (stereo not drawn),94.12%
18,O=S(=O)(N1CCOCC1)N1CCOC(CCc2ccccc2)C1 (stereo not drawn),-18.19%
19,CCNC(=O)[C@@H]1C[C@@H](N)CN1Cc1ccc2cccc(Cl)c2n1,-2.31%
20,CN1CC(c2ccccc2)CC12CCN(C(=O)c1cncc(Cl)c1)CC2 (stereo not drawn),1.146%
21,O=C(O)C(F)(F)F.O=C(O)C(F)(F)F.c1cncc(CN2Cc3nccn3CC(Cn3cccn3)C2)c1 (stereo not drawn),90.07%
22,CCC(C)(C)n1nnnc1C(c1cccs1)N1CCCCC1 (stereo not drawn),117.5%
23,CC(C)Cc1nc(OCC(=O)O)c(C#N)c2c1CCC2,-8.981%
24,O=C(c1ncn2c1CNS(=O)(=O)c1ccccc1-2)N1CC=CC1,-15.18%
25,COCCNC(=O)N1CCN(C(C)C(=O)NC2CCCC2)CC1 (stereo not drawn),-10.58%

row,SMILES,Percent Effect
1,O=C(O)C(F)(F)F.c1ccc(CN2CCCn3nnc(Cn4cccc4)c3C2)nc1,-7.39%
2,Cc1cccc(CN2C[C@H]3CCC[C@@]3(COCc3csc(C)n3)C2)n1.O=C(O)C(F)(F)F.O=C(O)C(F)(F)F,-5.241%
3,CCCSCC(=O)NS(=O)(=O)c1ccc2c(c1)OCCO2,-7.969%
4,Cc1cc(CN2Cc3ccccc3CC2c2nnc(C)o2)no1 (stereo not drawn),108.3%
5,O=C(NCCn1cccc1)C1CCCOC1 (stereo not drawn),1.95%
6,COc1ccc(NC2CCN(C3CC3)C2=O)cn1 (stereo not drawn),-16.66%
7,CN(C)C(=O)CN1C[C@@H]2CC[C@H](C1)N(C(=O)CCCn1cncn1)C2,9.651%
8,Cc1nc(C)n(CC2CCCN(Cc3cccc(C(N)=O)c3)C2)n1 (stereo not drawn),133.9%
9,CSc1nccn1-c1cccc(C(=O)NCC(F)(F)F)c1,95.57%
10,Cn1ccnc1CN1CCCN(C(=O)c2ccc3c(c2)COC3)CC1,-4.984%
11,Cc1cc(N2CCC(Cc3ccncc3)C2)ncn1 (stereo not drawn),95.84%
12,Cc1nc(C)n(C2CCCN(C(=O)c3cnc[nH]3)C2)n1 (stereo not drawn),5.274%
13,O=C(c1cccnc1N1CCN(Cc2ccoc2)CC1)N1CCCCC1,11.57%
14,N[C@@H]1c2ccccc2C2(CCN(C(=O)c3ccc(CO)o3)CC2)[C@H]1O,13.24%
15,COCC(=O)N1CCN(c2ncnc3cccc(F)c23)CC1,0.7263%
16,CCC(C)(NCC(=O)OC)c1nc(C)cs1 (stereo not drawn),4.251%
17,COc1cccc(CNCc2nc3ccccc3c(=O)[nH]2)c1,145%
18,Cc1cc(S(=O)(=O)N2CCCc3cc(F)cc(F)c32)sc1C(=O)O,6.843%
19,CCc1ncnc2c1CCN(CC(=O)N(C)C)CC2.O=C(O)C(F)(F)F,107.9%
20,CN1CC(Oc2ccc(Cl)cc2)=NC(SCC(=O)c2ccccc2)=N1,11.49%
21,CN(C)c1cc2c(nn1)CCN(C(=O)c1cc3c(s1)CCCC3)C2,1.352%
22,CCc1nc2n(n1)CC(NCc1nc(C)c(C)o1)CC2 (stereo not drawn),-17.82%
23,COc1ccsc1C(=O)NCCNc1ccccc1,-8.97%
24,CN(CC1CC1)C(=O)CN(Cc1cccc(O)c1)C1CCC(O)CC1 (stereo not drawn),-10.37%
25,Cc1cc(N2CCOC(C(F)(F)F)C2)nc(-c2ccccc2)n1 (stereo not drawn),4.501%

row,SMILES,Percent Effect
1,CCc1ccc(CNC(=O)CCNc2ncccn2)s1,5.252%
2,COc1ccc(S(=O)(=O)C(C)C(=O)NCCOc2cccc(C)c2)cc1 (stereo not drawn),1.494%
3,Fc1cccc(N2CCOC3(CCCN(c4nncs4)C3)C2)c1 (stereo not drawn),-6.078%
4,CCN(CC)S(=O)(=O)c1ccc(NC(=O)C(C)(C)C)cc1,-6.648%
5,COc1cccc(-c2n[nH]c3c2CN(C(=O)C2=C(C)OCCO2)CC3)c1,9.828%
6,C[C@@H]1CN(C(=O)CCc2nncn2C)C[C@@]1(O)C1CCC1,-1.808%
7,Cc1noc(C)c1CN1CCn2cc(CN3CCCCC3)nc2C1.O=C(O)C(F)(F)F,100%
8,CN(Cc1ccc(C#N)cc1)Cn1nccc1-c1cccnc1,11.16%
9,CCOC(=O)N1CCN(C(=O)Cc2c(C)nc(C)[nH]c2=O)CC1,-14.69%
10,CC(C)Cc1noc(CN(C)C(=O)CCNC(=O)c2ccccc2F)n1,-3.806%
11,COCCN1CCC(c2nc3c([nH]2)CC(C)(C)CNC3=O)CC1,-9.725%
12,COCCN1CCC(CNCc2c[nH]nc2C(C)(C)C)CC1,88.21%
13,Cc1cccc(CNCC2COC3(CCCC3)O2)c1C (stereo not drawn),-2.633%
14,COCc1ccc(CNc2cncc(-n3cccn3)n2)cc1,105.5%
15,OC(CN1CC(n2cccn2)C1)c1ccc2c(c1)OCCO2 (stereo not drawn),-60.78%
16,Cc1nc([C@@H]2C[C@@H]3CCN(C(=O)Cc4ccsc4)C[C@H]3O2)no1,-14.45%
17,Cn1cccc1C(=O)N1CCC2(CCN2c2ncccn2)C1.O=C(O)C(F)(F)F (stereo not drawn),93.48%
18,Cc1cc(=O)n(CCNS(=O)(=O)c2ccc(F)c(Cl)c2)cn1,79.22%
19,O=S(=O)(NCC1CCN(CCN2CCOCC2)C1)c1ccccc1F (stereo not drawn),14.41%
20,CCN(c1ccc(C(=O)Nc2c(C)nn(C(C)C)c2C)cc1)C(C)C,-6.116%
21,O=C(CCn1cncn1)N1CCCC1c1noc(C2CC2)n1 (stereo not drawn),89.8%
22,O=C(C1CCCC1)N1CC2(CCN(C3COC3)C2)Cc2ccccc21 (stereo not drawn),95.07%
23,O=C(CSc1nnc[nH]1)NCc1sccc1Br,-6.223%
